According to PubChem BioAssay (Tox21):
A number with no mark means an inactive call. Inconclusive results are not listed. Entries that show only a call come without a potency. Calls of active or inactive are those of the source. Unless noted, the call rests on the fitted dose curve; in most records, active means well fitted curve in the direction sought with a large enough effect in the repeat runs; inconclusive means weak or mixed curves; inactive means no such curve, though single readings can be large; an effect the other way counts as inactive or inconclusive.

How the values were obtained:
[1] = qHTS assay for small molecules that induce genotoxicity in human embryonic kidney cells expressing luciferase-tagged ATAD5 (AID 651632); further: nearly all actives have a fitted effect of over 15% in size
Procedure, shortened: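 Cells were seeded at 2,000 per well, dosed with compound, and incubated 16 hr at 37C in 5% CO2. Luciferase activity was then quantified after a 30 min room-temperature incubation with Amplite.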

[2] = qHTS assay for small molecule agonists of the p53 signaling pathway - cell viability (AID 651633; calls by dose curve;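 further: p53RE-bla HCT reporter cells with a stable beta-lactamase p53 reporter; series mostly up to about 83 µM; nearly all actives have a fitted effect of over 30% in size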)
Procedure, shortened: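 Viability counter-read: CellTiter-Glo luminescence (30 min, room temperature) in the same p53RE-bla plates. These plates had been exposed to compounds for 16 h at 37 C.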

[3] = qHTS assay for small molecules that induce genotoxicity in human embryonic kidney cells expressing luciferase-tagged ATAD5 - cell viability (AID 651634; calls by dose curve; further: nearly all actives have a fitted effect of over 25% in size)
Procedure, shortened: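 Cells (HEK293T, luciferase-tagged ATAD5) are seeded at 2,000 per well, dosed with compound or DMSO vehicle, and incubated 15.5 hr at 37C and 5% CO2. CellTiter-Fluor is added for 30 min before fluorescence is measured.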

[4] = qHTS assay for small molecule disruptors of the mitochondrial membrane potential - cell viability (AID 720634; calls by dose curve;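 further: human HepG2 liver cancer cells; series mostly up to about 83 µM; nearly all actives have a fitted effect of over 20% in size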)
Procedure, shortened: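 Cytotoxicity was measured by ATP quantitation in HepG2 wells that had first been treated with compound for 1 hr and stained with m-MPI dye; CellTiter-Glo incubation was 30 min at room temperature.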

[5] = qHTS assay for small molecule disruptors of the mitochondrial membrane potential (AID 720635); further: potency means the concentration at half of the fitted maximal effect
Procedure, shortened: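 Mitochondrial membrane potential tracked with Mito-MPS dye, red aggregates (ex 540/em 590 nm) against green monomers (ex 490/em 535 nm). Compound treatment 1 hr at 37C, dye 30 min in HepG2.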

[6] = qHTS assay to test for compound auto fluorescence at 590 nm (red) in HepG2 cells (AID 720674)
Procedure, shortened: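 1 hr compound incubation on HepG2 cells, 37 C, 5% CO2; plate read ex 540 nm / em 590 nm; intensities reported as Rose Bengal sodium equivalents.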

[7] = qHTS assay to test for compound auto fluorescence at 535 nm (green) in HepG2 cells (AID 720675)
[8] = qHTS assay to test for compound auto fluorescence at 460 nm (blue) in HEK293 cells (AID 720678)
Procedure, shortened: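 HEK293 cells (2,000/well, medium with 10% dialyzed FBS) attached 4-5 hr, then exposed to compound overnight at 37C, 5% CO2. Blue fluorescence read at 405/460 nm, with triamterene as reference fluorophore.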

[9] = qHTS assay to test for compound auto fluorescence at 590 nm (red) in HEK293 cells (AID 720679)
Procedure, shortened: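 HEK293 cells (2,000/well, 10% dialyzed FBS) attached 4-5 hr, then dosed with compound or DMSO and incubated overnight at 37C, 5% CO2. Red fluorescence read at 540/590 nm, Rose Bengal sodium as reference fluorophore.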

[10] = qHTS assay to test for compound auto fluorescence at 460 nm (blue) in HEK293 cell free culture (AID 720681)
Procedure, shortened: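 Blue fluorescence (Ex 405/Em 460 nm, triamterene-equivalent) was read immediately after pin transfer of compound or DMSO into medium (DMEM, 10% FBS) without cells.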

[11] = qHTS assay to test for compound auto fluorescence at 535 nm (green) in HEK293 cell free culture (AID 720682)
Procedure, shortened: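 Fluorescein serves as the green reference fluorophore; each compound's intrinsic emission at 535 nm (excitation 485 nm) is reported as an equivalent amount of that dye, measured in serum-containing DMEM without cells.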

[12] = qHTS assay to test for compound auto fluorescence at 590 nm (red) in HEK293 cell free culture (AID 720683)
Procedure, shortened: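 Red-channel autofluorescence of compounds in culture medium (DMEM, 10% FBS), no cells, measured at 540/590 nm. Rose Bengal sodium is the reference fluorophore for equivalence.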

[13] = qHTS assay to test for compound auto fluorescence at 590 nm (red) in HepG2 cell free culture (AID 720684)
Procedure, shortened: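 Cell-free; medium MEM + 10% FBS; compound or DMSO added by pintool; read Ex 540/Em 590 nm; Rose Bengal sodium as red reference fluorophore.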

[14] = qHTS assay to test for compound auto fluorescence at 460 nm (blue) in HepG2 cell free culture (AID 720685)
Procedure, shortened: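 Cell-free plates of MEM plus 10% FBS received 23 nL compound or DMSO vehicle; blue-channel (405/460 nm) intensity scored against triamterene as reference fluorophore.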

[15] = qHTS assay to test for compound auto fluorescence at 535 nm (green) in HepG2 cell free culture (AID 720686)
[16] = qHTS assay to test for compound auto fluorescence at 460 nm (blue) in HepG2 cells (AID 720687)
Procedure, shortened: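 Blue-channel autofluorescence (Ex/Em 405/460 nm, triamterene-equivalent) was measured after 1 hr compound exposure at 37 C, 5% CO2. Cells were HepG2, plated overnight at 37 C in MEM plus 10% FBS.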

[17] = qHTS assay for small molecule agonists of the p53 signaling pathway (AID 651631; calls by dose curve; further: nearly all actives have a fitted effect of over 15% in size)
Procedure, shortened: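 Read-out is beta-lactamase FRET fluorescence measured 2 h after substrate addition at room temperature, in HCT-116 cells with a p53 response element-driven reporter exposed to compounds for 16 h at 37 °C.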

[18] = qHTS assay to test for compound auto fluorescence at 535 nm (green) in HEK293 cells (AID 720680)
[19] = target: Glucocorticoid receptor (Homo sapiens) (UniProt P04150); experiment: qHTS assay to identify small molecule agonists of the glucocorticoid receptor (GR) signaling pathway (AID 720691; active means well fitted activation curve with a large enough effect in the signal ratio in the repeat runs, not every such curve was filed as active; the % refers to the signal ratio; further: potency means the concentration at half of the fitted maximal effect)
Procedure, shortened: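 Steps: seed GR-bla HeLa cells, incubate 4 h at 37 C/5% CO2; pin-transfer DMSO-dissolved compounds; incubate 18 h at 37 C; add LiveBLAzer B/G FRET substrate; after 2 h at room temperature, measure fluorescence.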

[20] = target: Glucocorticoid receptor (Homo sapiens) (UniProt P04150); experiment: qHTS assay to identify small molecule antagonists of the glucocorticoid receptor (GR) signaling pathway (AID 720692; active means well fitted inhibition curve with a large enough effect in the signal ratio in the repeat runs, not every such curve was filed as active; the % refers to the signal ratio; further: potency means the concentration at half of the fitted maximal effect)
Procedure, shortened: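 Antagonism was scored as loss of dexamethasone-driven (5 nM final) reporter signal in HeLa cells bearing a glucocorticoid response element–beta-lactamase construct, after 18 h compound exposure at 37 C and 2 h FRET substrate loading.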

Glucocorticoid receptor (Homo sapiens), sequence (P04150 whole entry, looked up): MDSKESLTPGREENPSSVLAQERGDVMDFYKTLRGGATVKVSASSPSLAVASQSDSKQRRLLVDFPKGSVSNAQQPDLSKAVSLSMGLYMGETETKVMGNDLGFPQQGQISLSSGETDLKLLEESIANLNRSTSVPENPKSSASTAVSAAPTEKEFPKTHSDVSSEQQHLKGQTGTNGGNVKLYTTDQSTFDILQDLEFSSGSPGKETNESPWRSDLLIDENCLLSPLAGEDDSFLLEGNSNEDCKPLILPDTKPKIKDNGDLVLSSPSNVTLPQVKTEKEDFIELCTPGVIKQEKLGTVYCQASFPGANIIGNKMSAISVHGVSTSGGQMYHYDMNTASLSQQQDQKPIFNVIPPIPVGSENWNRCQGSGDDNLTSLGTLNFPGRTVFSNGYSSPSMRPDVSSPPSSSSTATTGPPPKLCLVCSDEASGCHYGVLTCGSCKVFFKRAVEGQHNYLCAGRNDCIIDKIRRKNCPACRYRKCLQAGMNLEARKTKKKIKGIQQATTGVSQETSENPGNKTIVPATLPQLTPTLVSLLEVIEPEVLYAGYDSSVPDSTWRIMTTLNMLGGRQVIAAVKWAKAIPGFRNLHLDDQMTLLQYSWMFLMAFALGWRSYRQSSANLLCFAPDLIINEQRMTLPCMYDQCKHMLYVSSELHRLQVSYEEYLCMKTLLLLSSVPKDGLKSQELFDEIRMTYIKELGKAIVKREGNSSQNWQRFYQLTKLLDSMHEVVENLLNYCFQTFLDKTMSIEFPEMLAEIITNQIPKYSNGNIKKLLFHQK

**Q.** Which Potency [1] does the source give for `O=C1OCCN1/N=C/c1ccc([N+](=O)[O-])o1` here?
**A.** inactive

**Q.** What about the Potency [2] of the same compound?
**A.** inactive

**Q.** And the Potency [3]?
**A.** inactive

**Q.** And the Potency [4]?
**A.** inactive

**Q.** And the Potency [5]?
**A.** inactive

**Q.** And the outcome [6]?
**A.** inactive

**Q.** What about the outcome [7] of the same compound?
**A.** inactive

**Q.** What about the Potency [8] of the same compound?
**A.** inactive

**Q.** And the outcome [9]?
**A.** inactive

**Q.** And the Potency [10]?
**A.** inactive

**Q.** What about the outcome [11] of the same compound?
**A.** inactive

**Q.** And the outcome [12]?
**A.** inactive

**Q.** And the outcome [13]?
**A.** inactive

**Q.** What about the Potency [14] of the same compound?
**A.** inactive

**Q.** And the outcome [15]?
**A.** inactive

**Q.** And the Potency [16]?
**A.** inactive

**Q.** Which Potency [17] does the source give for `CC(C)CCCCCCOC(=O)CCCCC(=O)OCCCCCCC(C)C` here?
**A.** inactive

**Q.** What about the Potency [2] of the same compound?
**A.** inactive

**Q.** And the Potency [3]?
**A.** inactive

**Q.** And the outcome [7]?
**A.** inactive

**Q.** What about the Potency [8] of the same compound?
**A.** inactive

**Q.** And the outcome [9]?
**A.** inactive

**Q.** And the outcome [18]?
**A.** inactive

**Q.** What about the Potency [10] of the same compound?
**A.** inactive

**Q.** What about the outcome [11] of the same compound?
**A.** inactive

**Q.** What about the outcome [12] of the same compound?
**A.** inactive

**Q.** And the outcome [13]?
**A.** inactive

**Q.** And the Potency [14]?
**A.** inactive

**Q.** And the outcome [15]?
**A.** inactive

**Q.** And the Potency [16]?
**A.** inactive

**Q.** What about the Potency [19] of the same compound?
**A.** inactive

**Q.** What about the Potency [20] of the same compound?
**A.** inactive

**Q.** For `CC(=O)[C@H]1CC[C@H]2[C@@H]3C=CC4=CC(=O)CC[C@@]4(C)[C@@H]3CC[C@]12C`, which Potency [1] is on record?
**A.** inactive

**Q.** What about the Potency [2] of the same compound?
**A.** inactive

**Q.** What about the Potency [3] of the same compound?
**A.** inactive

**Q.** And the Potency [4]?
**A.** inactive

**Q.** What about the fluorescence, relative to Rose Bengal [6] of the same compound?
**A.** -0.279% [at 18.6 µM]

**Q.** What about the fluorescence, % of fluorescein control [7] of the same compound?
**A.** -0.0643% [at 18.6 µM]

**Q.** What about the fluorescence, % of triamterene [8] of the same compound?
**A.** -0.137% [at 18.6 µM]

**Q.** What about the fluorescence, % of fluorescent control [9] of the same compound?
**A.** -0.3% [at 18.6 µM]

**Q.** What about the fluorescence, % of fluorescein [18] of the same compound?
**A.** -0.274% [at 18.6 µM]

**Q.** What about the fluorescence, % of fluorescent control [10] of the same compound?
**A.** -0.214% [at 18.6 µM]

**Q.** And the activity change [11]?
**A.** -0.278% [at 18.6 µM]

**Q.** What about the fluorescence, % of fluorescent control [12] of the same compound?
**A.** -0.0895% [at 18.6 µM]

**Q.** And the fluorescence, % of Rose Bengal [13]?
**A.** -0.458% [at 18.6 µM]

**Q.** What about the fluorescence, % of fluorescent control [14] of the same compound?
**A.** -0.0065% [at 18.6 µM]

**Q.** What about the fluorescence, % of fluorescein control [15] of the same compound?
**A.** -0.0891% [at 18.6 µM]

**Q.** And the fluorescence, % of fluorescent control [16]?
**A.** 0.0499% [at 18.6 µM]

**Q.** What about the Potency [19] of the same compound?
**A.** 0.0007 µM (active)

**Q.** What about the Potency [20] of the same compound?
**A.** 1.82 µM (active)

**Q.** Which results are given for `Cc1cc(C(=C2C=CC(=Nc3ccc(S(=O)(=O)O)cc3S(=O)(=O)O)C=C2)c2ccc(Nc3ccc(S(=O)(=O)O)cc3)cc2)ccc1N`?
**A.** Potency [1]: inactive; Potency [2]: inactive; Potency [3]: inactive; Potency [4]: inactive; outcome [6]: inactive; outcome [7]: inactive; Potency [8]: inactive; outcome [9]: inactive; outcome [18]: inactive; Potency [10]: inactive; outcome [11]: inactive; outcome [12]: inactive; outcome [13]: inactive; Potency [14]: inactive; outcome [15]: inactive; Potency [16]: inactive

**Q.** With `CCN(Cc1cccc(S(=O)(=O)O)c1)c1ccc(C(=C2C=CC(=[N+](CC)Cc3cccc(S(=O)(=O)[O-])c3)C=C2)c2ccccc2)cc1` as the compound, how does the Potency [1] read?
**A.** inactive

**Q.** And the Potency [2]?
**A.** inactive

**Q.** And the Potency [3]?
**A.** inactive

**Q.** What about the Potency [4] of the same compound?
**A.** inactive

**Q.** And the outcome [6]?
**A.** inactive

**Q.** And the outcome [7]?
**A.** inactive

**Q.** What about the Potency [8] of the same compound?
**A.** inactive

**Q.** And the outcome [9]?
**A.** inactive

**Q.** And the outcome [18]?
**A.** inactive

**Q.** What about the Potency [10] of the same compound?
**A.** inactive

**Q.** What about the outcome [11] of the same compound?
**A.** inactive

**Q.** And the outcome [12]?
**A.** inactive

**Q.** And the Potency [14]?
**A.** inactive

**Q.** And the outcome [15]?
**A.** inactive

**Q.** What about the Potency [16] of the same compound?
**A.** inactive

**Q.** For `O=C(c1ccc(O)cc1)c1ccc(Cl)cc1`, which Potency [1] is on record?
**A.** inactive

**Q.** What about the Potency [2] of the same compound?
**A.** inactive

**Q.** And the Potency [3]?
**A.** inactive

**Q.** What about the Potency [5] of the same compound?
**A.** 15.7 µM (active)

**Q.** What about the outcome [6] of the same compound?
**A.** inactive

**Q.** What about the outcome [7] of the same compound?
**A.** inactive

**Q.** And the Potency [8]?
**A.** inactive

**Q.** And the outcome [9]?
**A.** inactive

**Q.** And the outcome [18]?
**A.** inactive

**Q.** What about the Potency [10] of the same compound?
**A.** inactive

**Q.** What about the outcome [11] of the same compound?
**A.** inactive

**Q.** What about the outcome [12] of the same compound?
**A.** inactive

**Q.** What about the outcome [13] of the same compound?
**A.** inactive

**Q.** What about the Potency [14] of the same compound?
**A.** inactive

**Q.** What about the outcome [15] of the same compound?
**A.** inactive

**Q.** What about the Potency [16] of the same compound?
**A.** inactive

**Q.** And the Potency [19]?
**A.** inactive

**Q.** What does the source list for `Cc1ccc(/C=N/n2c(-c3ccccc3)csc2=S)cc1`?
**A.** Potency [1]: inactive; Potency [2]: inactive; Potency [3]: inactive; Potency [5]: 18.8 µM (active); outcome [6]: inactive; outcome [7]: inactive; Potency [8]: inactive; outcome [9]: inactive; outcome [18]: inactive; Potency [10]: inactive; outcome [11]: inactive; outcome [12]: inactive; outcome [13]: inactive; Potency [14]: inactive; outcome [15]: inactive; Potency [16]: inactive; Potency [19]: inactive
